In PubChem BioAssay (NCI):
The panel holds about 83,000 compounds, 20% with a hit somewhere; the sample as a whole holds those more often.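 Plates (96-well) were seeded with cells, treated with compound at one concentration, and incubated for 48 hours before percent growth was determined.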 Unmarked numbers belong to inactive results. The source made the active and inactive calls. How the source made its calls: active means growth percent below 10; inactive means the rest.

How the values were obtained:
Assay in all cases: NCI-60 one-dose screen, 48 h (100 = growth as untreated, 0 = no growth, -100 = all killed)
Details in all cases: 10 µM unless noted
[1] = test system: NCI-H23 lung
[2] = test system: NCI-H226 lung
[3] = test system: NCI-H322M lung
[4] = test system: HOP-62 NSCLC
[5] = test system: NCI-H460 lung
[6] = test system: HOP-92 NSCLC
[7] = test system: NCI-H522 lung
[8] = test system: A549/ATCC NSCLC
[9] = test system: 786-0 renal
[10] = test system: COLO 205 colon

Cc1ccc(CNc2ccc3nc(CCC4CCCCC4)[nH]c3c2)cc1
growth [1]: 30.6%
growth [2]: 43.2%
growth [3]: 92.3%
growth [4]: 73%
growth [5]: 58.4%
growth [6]: 0.719% (active)
growth [7]: 9.99% (active)
growth [8]: 63.3%
growth [9]: 52.2%

O=[N+]([O-])c1ccc(O)cc1Br
growth [1]: 95.1%
growth [2]: 93.2%
growth [3]: 105%
growth [4]: 92.4%
growth [5]: 104%
growth [6]: 44.8%
growth [7]: 90.7%
growth [8]: 103%
growth [9]: 99.8%

CCCCNC(=O)Oc1ccc(/C(=C(/C)Cc2ccc(OC)cc2)c2ccc(OCCN(CC)CC)cc2)cc1
growth [1]: 97%
growth [2]: 101%
growth [3]: 84.9%
growth [4]: 91.5%
growth [5]: 53.3%
growth [6]: 52.6%
growth [7]: 85.3%
growth [8]: 61.2%
growth [9]: 69%

COc1c(B(O)O)cccc1-c1nc2c(F)cc3[nH]ncc3c2c2c1CCCC2
growth [1]: -11.1% (active)
growth [2]: 9.55% (active)
growth [3]: 7.84% (active)
growth [4]: 9.83% (active)
growth [5]: 4.81% (active)
growth [6]: 14.4%
growth [7]: 1.23% (active)
growth [8]: 12.2%
growth [9]: 0.342% (active)

N#Cc1nc(-c2ccccc2)oc1S(=O)(=O)N1CCN(c2ccccc2)CC1
growth [1]: 74.9%
growth [2]: 87.2%
growth [3]: 95.6%
growth [4]: 104%
growth [5]: 97.8%
growth [6]: 116%
growth [7]: 58.6%
growth [8]: 99.9%
growth [9]: 99.8%

Cn1cc(-c2csc(-c3c[nH]c4ccccc34)n2)c2cnccc21
growth [1]: 85.5%
growth [2]: 87.7%
growth [3]: 90.2%
growth [4]: 8.92% (active)
growth [5]: -17.7% (active)
growth [6]: 72.7%
growth [7]: -39.6% (active)
growth [8]: 18%
growth [9]: -87% (active)

O=c1c2cccc3c(N4CCCC4)ccc(c32)c2nc3ccccc3n12
growth [1]: 68.2%
growth [2]: 55.3%
growth [3]: 95.1%
growth [4]: 66.1%
growth [5]: 16.1%
growth [6]: 40.7%
growth [7]: 71.2%
growth [8]: 35.6%
growth [9]: 88.3%

COc1ccc2c(c1OC)CO[C@@H]2[C@H]1c2c(cc3c(c2OC)OCO3)CCN1S(=O)(=O)c1cn(C)cn1
growth [1]: 32.9%
growth [2]: 73.6%
growth [3]: 48%
growth [4]: 30.9%
growth [5]: 6.13% (active)
growth [6]: 60.7%
growth [7]: 19.4%
growth [8]: 21.2%
growth [9]: 41.9%

COc1ccc(/C=C/C(=O)c2cccc(OCCCCOc3cccc(C(=O)/C=C/c4ccc(OC)c(OC)c4)c3)c2)cc1OC
growth [1]: 54.5%
growth [2]: 57.5%
growth [3]: 87.3%
growth [4]: 72.8%
growth [5]: 80.5%
growth [6]: 55.3%
growth [7]: 64.4%
growth [8]: 78%
growth [9]: 89.8%
growth [10]: 112%

COc1cc2oc(-c3cccc(NC(=O)c4ccccc4)c3)cc(=O)c2c(OC)c1OC
growth [1]: 72.9%
growth [2]: 81.4%
growth [3]: 83.8%
growth [4]: 78.4%
growth [5]: 78.7%
growth [6]: 47.6%
growth [7]: 49.3%
growth [8]: 68.9%
growth [9]: 78.1%

COc1ccccc1NC(=O)N=Nc1c(O)[nH]c2ccccc12
growth [1]: 89.8%
growth [2]: 86.5%
growth [3]: 81.2%
growth [4]: 98.8%
growth [5]: 104%
growth [6]: 80.3%
growth [7]: 83.2%
growth [8]: 95.7%
growth [9]: 90.4%
growth [10]: 85.2%

CN(/C(N)=N/N=C/c1c2ccccc2cc2ccccc12)C1CCCCC1
growth [1]: 16.1%
growth [2]: 64.3%
growth [3]: 73.6%
growth [4]: 75.8%
growth [5]: 43.6%
growth [6]: -5.84% (active)
growth [7]: 40.9%
growth [8]: 43.4%
growth [9]: 49.5%

COc1ccc(/C=N/NC(=O)c2ccc(-n3cc(-c4ccccc4)nn3)cc2)cc1OC
growth [1]: 95.2%
growth [2]: 92.7%
growth [3]: 105%
growth [4]: 101%
growth [5]: 111%
growth [6]: 94.9%
growth [7]: 99.6%
growth [8]: 104%
growth [9]: 98.1%

CCOC(=O)c1ccc(NC(=O)c2nc(-c3cc(OC)c(OC)c(OC)c3)n(-c3ccc(Cl)cc3)n2)cc1
growth [1]: 91.3%
growth [2]: 90.9%
growth [3]: 81.1%
growth [4]: 97.6%
growth [5]: 97.1%
growth [6]: 71.8%
growth [7]: 67.2%
growth [8]: 88.9%
growth [9]: 93.5%

COC(CC(F)F)c1cn(S(=O)(=O)c2ccc(C)cc2)c2ccccc12 (centres undefined)
growth [1]: 52%
growth [2]: 75.9%
growth [3]: 27.8%
growth [4]: 34.1%
growth [5]: 11.6%
growth [6]: 40.8%
growth [7]: 42.7%
growth [8]: 33.9%
growth [9]: 35.3%

Clc1cc(Cl)c(Cl)c(-c2nnc(SCc3ccncc3Br)o2)c1
growth [1]: 87.7%
growth [2]: 98%
growth [3]: 102%
growth [4]: 82.5%
growth [5]: 95.9%
growth [6]: 84.4%
growth [7]: 83.8%
growth [8]: 153%
growth [9]: 93.7%

CCCCC1=C(P(=O)(O)O)N[C@H](C(=O)O)CS1
growth [1]: 97.5%
growth [2]: 95.5%
growth [3]: 73.8%
growth [4]: 89.4%
growth [5]: 107%
growth [6]: 89.5%
growth [7]: 83.2%
growth [8]: 92%
growth [9]: 95.1%

O=C(COc1ccc(-c2nc3cc(Cl)c(Cl)cc3[nH]2)cc1)N=Nc1c(O)[nH]c2ccc(Cl)cc12
growth [1]: 70.1%
growth [2]: 80.8%
growth [3]: 94.9%
growth [4]: 89.9%
growth [5]: 46.4%
growth [6]: 77.1%
growth [7]: 97.9%
growth [8]: 75.9%
growth [9]: 68.7%

COc1ccc(C(=O)Nc2cccc(-c3cc(=O)c4c(OC)c(OC)c(OC)cc4o3)c2)cc1
growth [1]: 57.5%
growth [2]: 69.9%
growth [3]: 55.1%
growth [4]: 72.5%
growth [5]: 42.1%
growth [6]: 6.67% (active)
growth [7]: 44.5%
growth [8]: 64.7%
growth [9]: 55%

c1cnc2c(-c3nc4ccc5[nH]ncc5c4c4c3CCCC4)c[nH]c2c1
growth [1]: 22.4%
growth [2]: 42.6%
growth [3]: 21.3%
growth [4]: 15%
growth [5]: 7.48% (active)
growth [6]: 40.6%
growth [7]: -23.3% (active)
growth [8]: 16.6%
growth [9]: 32.5%

CC(=O)N1N=C(c2ccc(C(F)(F)F)c(F)c2)CC1c1[nH]c(C)c(C(=O)NCC(F)(F)F)c1C (centres undefined)
growth [1]: 78.8%
growth [2]: 56.3%
growth [3]: 74.6%
growth [4]: 64.9%
growth [5]: 52.1%
growth [6]: 52.4%
growth [7]: 94.8%
growth [8]: 55.8%
growth [9]: 13.1%

Clc1ccc(/C=N\N=C\c2ccc(Cl)c(Cl)c2)cc1Cl
growth [1]: 84.9%
growth [2]: 104%
growth [3]: 102%
growth [4]: 95.8%
growth [5]: 47.1%
growth [6]: 88.6%
growth [7]: 77.4%
growth [8]: 87.2%
growth [9]: 97.3%

CN(C)c1ccc(-c2c(C#N)c(N)nn2C(=O)c2ccc(NC(=O)c3ccccn3)cc2)cc1
growth [1]: 96.5%
growth [2]: 98.2%
growth [3]: 96.7%
growth [4]: 94.3%
growth [5]: 94.2%
growth [6]: 94.9%
growth [7]: 91.4%
growth [8]: 96.1%
growth [9]: 96%

COc1c(C(=O)Nc2ccc(C)c(Br)c2)ccc2ccccc12
growth [1]: 90.6%
growth [2]: 103%
growth [3]: 104%
growth [4]: 99.8%
growth [5]: 102%
growth [6]: 105%
growth [7]: 85%
growth [8]: 87.9%
growth [9]: 96.5%
growth [10]: 101%

C=C1C(=O)O[C@H]2[C@H]1CC/C(COC(=O)c1cc3ccccc3s1)=C\CC[C@@]1(C)O[C@@H]21
growth [1]: -46.4% (active)
growth [2]: -51.1% (active)
growth [3]: -25.8% (active)
growth [4]: -61.6% (active)
growth [5]: -57.3% (active)
growth [6]: -74.4% (active)
growth [7]: -70.1% (active)
growth [8]: -51.1% (active)
growth [9]: -83.4% (active)

CC(=O)N1N=C(c2ccc(Nc3nc(Nc4ccccc4)nc(Nc4ccccc4)n3)cc2)CC1c1ccccc1 (centres undefined)
growth [1]: 94%
growth [2]: 86%
growth [3]: 84.9%
growth [4]: 77.6%
growth [5]: 86.7%
growth [6]: 61.5%
growth [7]: 89.3%
growth [8]: 79.3%
growth [9]: 86.8%

CC(=O)O[C@@H]1C[C@]2(C(C)C)O[C@@]1(C)[C@@H]1CCC(C)=C1[C@@H]2OC(=O)/C=C/c1ccccc1
growth [1]: 95.3%
growth [2]: 66.2%
growth [3]: 93.4%
growth [4]: 90.6%
growth [5]: 94.2%
growth [6]: 72.8%
growth [7]: 73.3%
growth [8]: 82.3%
growth [9]: 87.6%

O=C(/C=C/c1cn(-c2ccccc2)nc1-c1ccc(Cl)cc1)c1ccc(F)cc1
growth [1]: 69.9%
growth [2]: 85.8%
growth [3]: 77.2%
growth [4]: 102%
growth [5]: 74%
growth [6]: 99.2%
growth [7]: 87.1%
growth [8]: 79.7%
growth [9]: 62.8%

O=C1Nc2ccccc2/C1=C/c1cccn1CCCCn1c2ccccc2c(=O)c2ccccc21
growth [1]: 77.4%
growth [2]: 75.2%
growth [3]: 101%
growth [4]: 77.4%
growth [5]: 93.7%
growth [6]: 59.5%
growth [7]: 68.4%
growth [8]: 86.3%
growth [9]: 97%
